Laboratory results from PubChem BioAssay (NCI).
This is part of a sample that, as a whole, favours compounds with a hit. Of some 79,000 tested, about 15% had one in any assay. Activity calls are given as the source filed them. Rule as the data show it: active = growth inhibition above about 70%; inactive = the rest.

Columns and labels:
[1] = NCI Yeast Anticancer Drug Screen. Data for the rad52 strain (AID 147);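 also: 0% = growth of vehicle-treated control cultures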; settings: S. cerevisiae rad52 mutant growth inhibition, hits give high values
Outline: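 Here a repair-compromised yeast strain receives each compound; its growth is then quantified and normalised to vehicle-only controls.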

[2] = NCI Yeast Anticancer Drug Screen. Data for the wt1 strain (AID 149);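 also: 0% = growth of vehicle-treated wt1 cultures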; settings: S. cerevisiae wt1 strain (SPY 50644) growth inhibition, hits give high values
Outline: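 Compounds are added to wt1 yeast cultures. Growth is then measured. Inhibition is expressed relative to vehicle-treated controls.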

[3] = NCI Yeast Anticancer Drug Screen. Data for the rad50EPP+ strain (AID 151);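 also: 0% = growth of vehicle-treated control cultures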; settings: S. cerevisiae rad50 mutant strain, hits give high values
Outline: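 Read-out is yeast growth inhibition relative to vehicle; cells used were the rad50EPP+ strain.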

[4] = NCI Yeast Anticancer Drug Screen. Data for the mgt1 strain (AID 153); settings: S. cerevisiae mgt1 mutant growth inhibition, hits give high values
Outline: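 Measured: inhibition of mgt1 yeast growth by compound, normalized to vehicle-treated cultures.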

[5] = NCI Yeast Anticancer Drug Screen. Data for the rad50 strain (AID 155);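 also: 0% = growth of vehicle-only cultures of the same strain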; settings: S. cerevisiae rad50 strain growth inhibition, hits give high values
Outline: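 Inhibition values express reduced yeast growth in compound-treated cultures relative to vehicle-treated controls.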

[6] = NCI Yeast Anticancer Drug Screen. Data for the mec2-1 strain (AID 157); settings: S. cerevisiae mec2-1 strain, hits give high values
Outline: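 Using mec2-1 yeast: add compound, measure growth, express inhibition versus vehicle-treated cultures.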

[7] = NCI Yeast Anticancer Drug Screen. Data for the rad14 strain (AID 159);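 also: 0% = growth of vehicle-treated control cultures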; settings: S. cerevisiae rad14 strain growth inhibition, hits give high values
Outline: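 A mutant yeast strain defective in DNA damage repair is treated with compound; inhibition of its growth is scored against untreated, vehicle-exposed cultures.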

[8] = NCI Yeast Anticancer Drug Screen. Data for the sgs1 mgt1 strain (AID 161);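 also: 0% = growth of cultures given vehicle only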; settings: S. cerevisiae sgs1 mgt1 strain, hits give high values
Outline: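 Yeast cells carrying a defined DNA-repair defect were exposed to test compounds. Growth inhibition was measured relative to vehicle-treated controls.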

[9] = NCI Yeast Anticancer Drug Screen. Data for the CLN2oe strain (AID 163);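 also: 0% = growth of vehicle-only control cultures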; settings: S. cerevisiae CLN2oe strain, hits give high values
Outline: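 Whole-cell yeast growth assay. A strain engineered for altered cell-cycle control received compound, and inhibition relative to vehicle-treated cultures was recorded.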

[10] = NCI Yeast Anticancer Drug Screen. Data for the cln2 rad14 strain (AID 165);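 also: 0% = growth equal to vehicle treated cultures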; settings: S. cerevisiae cln2 rad14 strain, hits give high values
Outline: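 Yeast strain cln2 rad14, bearing defects in cell cycle control and DNA repair, serves as the test system; values reflect growth inhibition compared with vehicle.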

[11] = NCI Yeast Anticancer Drug Screen. Data for the bub3 strain (AID 167); settings: S. cerevisiae bub3 mutant strain, hits give high values
Outline: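 Steps: expose the mutant yeast strain to compound; grow alongside vehicle-treated cultures; measure growth; express inhibition against the vehicle cultures.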

[12] = NCI Yeast Anticancer Drug Screen. Data for the wt2 strain (AID 169);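 also: 0% = growth of vehicle-treated yeast cultures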; settings: S. cerevisiae wt2 strain growth inhibition, hits give high values
Outline: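 Treated yeast vs. vehicle-treated yeast: growth inhibition determined.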

[13] = NCI Yeast Anticancer Drug Screen. Data for the mlh1 strain (AID 171);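 also: 0% = growth of vehicle-treated control cultures of the same strain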; settings: S. cerevisiae mlh1 strain growth inhibition, hits give high values
Outline: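 A yeast strain with a defined genetic lesion serves as the test organism. Cultures receive compound or vehicle, and growth is measured.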

[14] = NCI Yeast Anticancer Drug Screen. Data for the sgs1 strain (AID 173);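 also: 0% = growth of vehicle-only control cultures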; settings: S. cerevisiae sgs1 mutant, hits give high values
Outline: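 A genetically defined yeast mutant is incubated with the test compound, and its growth is compared to that of the same strain given vehicle.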

[15] = NCI Yeast Anticancer Drug Screen. Data for the mlh1 rad18 strain (AID 175); settings: S. cerevisiae mlh1 rad18 strain growth inhibition, hits give high values
Outline: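 Steps: expose repair-defective yeast to compound; measure growth; express inhibition against vehicle-treated controls.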

[16] = NCI Yeast Anticancer Drug Screen. Data for the rad18 strain (AID 177); settings: S. cerevisiae rad18 mutant growth inhibition, hits give high values
Outline: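 Measured value is growth inhibition of a yeast strain bearing a DNA repair alteration, referenced to vehicle-treated cells.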

[17] = at 5.0 µM (retest, dose inferred, filed as 0.5)
[18] = at 50.0 µM (retest, dose inferred, filed as 5.0)

Measured: growth inhibition

CCC1(O)C(=O)OCc2c1cc1n(c2=O)Cc2cc3cc(Cl)ccc3nc2-1 (stereo unspecified)
active: [1]; at 1.2 µM 94% | [1]; at 3.7 µM 95% | [1]; at 11.0 µM 95% | [1]; at 33.0 µM 95% | [1]; at 100.0 µM 92% | [3]; at 1.2 µM 92% | [3]; at 3.7 µM 93% | [3]; at 11.0 µM 94% | [3]; at 33.0 µM 92% | [3]; at 100.0 µM 88% | [5]; at 1.2 µM 96% | [5]; at 3.7 µM 94% | [5]; [17] 97% | [5]; at 11.0 µM 95% | [5]; at 33.0 µM 93% | [5]; [18] 92% | [5]; at 50.0 µM 93.7% | [5]; at 100.0 µM 78% | [6]; at 3.7 µM 88% | [6]; [17] 87% | [6]; at 11.0 µM 93% | [6]; at 33.0 µM 92% | [6]; [18] 88% | [6]; at 50.0 µM 92.7% | [6]; at 100.0 µM 89% | [8]; [18] 84% | [13]; at 100.0 µM 74% | [14]; at 33.0 µM 83% | [14]; at 100.0 µM 80% | [16]; at 100.0 µM 71%
inactive: [2]; at 1.2 µM 3% | [2]; at 3.7 µM 0% | [2]; at 11.0 µM 16% | [2]; at 33.0 µM 43% | [2]; at 100.0 µM 65% | [4]; at 1.2 µM 13% | [4]; at 3.7 µM 19% | [4]; at 11.0 µM 30% | [4]; at 33.0 µM 57% | [4]; at 100.0 µM 67% | [6]; at 1.2 µM 60% | [7]; at 1.2 µM 12% | [7]; at 3.7 µM 19% | [7]; at 11.0 µM 35% | [7]; at 33.0 µM 59% | [7]; at 100.0 µM 69% | [8]; [17] 62% | [8]; at 50.0 µM 40.2% | [9]; at 1.2 µM 6% | [9]; at 3.7 µM 14% | [9]; at 11.0 µM 33% | [9]; at 33.0 µM 47% | [9]; at 100.0 µM 59% | [10]; [17] 24% | [10]; [18] 48% | [10]; at 50.0 µM 45.9% | [11]; at 1.2 µM -6% | [11]; at 3.7 µM 6% | [11]; [17] -2% | [11]; at 11.0 µM 24% | [11]; at 33.0 µM 44% | [11]; [18] 31% | [11]; at 50.0 µM -5.7% | [11]; at 100.0 µM 62% | [12]; at 1.2 µM 4% | [12]; at 3.7 µM 19% | [12]; at 11.0 µM 20% | [12]; at 33.0 µM 31% | [12]; at 100.0 µM 47% | [13]; at 1.2 µM 3% | [13]; at 3.7 µM 8% | [13]; at 11.0 µM 36% | [13]; at 33.0 µM 65% | [14]; at 1.2 µM 31% | [14]; at 3.7 µM 46% | [14]; at 11.0 µM 69% | [15]; [17] 45% | [15]; [18] 60% | [15]; at 50.0 µM 52.5% | [16]; at 1.2 µM 14% | [16]; at 3.7 µM 14% | [16]; at 11.0 µM 34% | [16]; at 33.0 µM 64%

O=C1NC(=S)NC(=O)C1=Cc1ccc([N+](=O)[O-])o1
inactive: [1]; at 1.2 µM -50% | [1]; at 3.7 µM -58% | [1]; at 11.0 µM -6% | [1]; at 33.0 µM 57% | [2]; at 1.2 µM -18% | [2]; at 3.7 µM -4% | [2]; at 11.0 µM -1% | [2]; at 33.0 µM -1% | [2]; at 100.0 µM 6% | [3]; at 1.2 µM 11% | [3]; at 3.7 µM 23% | [3]; at 11.0 µM 61% | [4]; at 1.2 µM 15% | [4]; at 3.7 µM 20% | [4]; at 11.0 µM 41% | [4]; at 33.0 µM 58% | [5]; at 1.2 µM 12% | [5]; at 3.7 µM 17% | [5]; [17] 25% | [5]; at 11.0 µM 36% | [5]; at 33.0 µM 66% | [5]; [18] 69% | [6]; at 1.2 µM -16% | [6]; at 3.7 µM -20% | [6]; [17] -19% | [6]; at 11.0 µM -12% | [6]; at 33.0 µM 0% | [6]; [18] -4% | [6]; at 50.0 µM 3.2% | [7]; at 1.2 µM 5% | [7]; at 3.7 µM -10% | [7]; at 11.0 µM -7% | [7]; at 33.0 µM 16% | [7]; at 100.0 µM 36% | [8]; [17] 1% | [8]; [18] 36% | [8]; at 50.0 µM 48% | [9]; at 1.2 µM 9% | [9]; at 3.7 µM -1% | [9]; at 11.0 µM 5% | [9]; at 33.0 µM -9% | [10]; [17] 16% | [10]; [18] 35% | [10]; at 50.0 µM 16.7% | [11]; at 1.2 µM 11% | [11]; at 3.7 µM -9% | [11]; [17] 2% | [11]; at 11.0 µM -24% | [11]; at 33.0 µM -28% | [11]; [18] 10% | [11]; at 50.0 µM 4.45% | [11]; at 100.0 µM 53% | [12]; at 1.2 µM -20% | [12]; at 3.7 µM -12% | [12]; at 11.0 µM 2% | [12]; at 33.0 µM -8% | [12]; at 100.0 µM 64% | [13]; at 1.2 µM 15% | [13]; at 3.7 µM 33% | [13]; at 11.0 µM 21% | [13]; at 33.0 µM 41% | [14]; at 1.2 µM -11% | [14]; at 3.7 µM 2% | [14]; at 11.0 µM 10% | [14]; at 33.0 µM 32% | [14]; at 100.0 µM 54% | [15]; [17] -15% | [15]; [18] 2% | [15]; at 50.0 µM 64% | [16]; at 1.2 µM 21% | [16]; at 3.7 µM 16% | [16]; at 11.0 µM 57%
active: [1]; at 100.0 µM 85% | [3]; at 33.0 µM 87% | [3]; at 100.0 µM 92% | [4]; at 100.0 µM 79% | [5]; at 50.0 µM 77.6% | [5]; at 100.0 µM 87% | [6]; at 100.0 µM 87% | [9]; at 100.0 µM 82% | [13]; at 100.0 µM 81% | [16]; at 33.0 µM 83% | [16]; at 100.0 µM 92%
